This note sets out measurements from PubChem BioAssay (NCATS).

Records with an inconclusive call do not appear. Values without a mark were called inactive. Active and inactive are the calls of the source. The call rests on the fitted dose curve; in most records, active means well fitted curve in the direction sought with a large enough effect; inconclusive means small, poorly fitted or top-dose-only effect, or another doubt; inactive means no such curve, though single readings can be large; an effect the other way counts as inactive or inconclusive.

The target in the first assay is Aldehyde dehydrogenase, mitochondrial (Homo sapiens) (UniProt P05091). As to the kind of experiment: qHTS for Inhibitors of the Aldehyde Dehydrogenase Family (ALDH2) Primary screen (AID 2061308).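 Further: plate controls were vehicle for no effect and reference inhibitor for full effect; nearly all actives have a fitted effect of over 55% in size.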 The conditions noted are these: ALDH2 enzyme inhibition qHTS, 1536-well; series mostly up to 56 µM; activity change, negative = inhibition: at the top concentration.
In the case of `CCOC(=O)c1c(/C=N/Nc2ccccc2)c2sc(C)cc2n1C`, the “activity change, negative = inhibition” value was 64.5%.

As for `N#Cc1nc(NCC(F)F)c2ncn(-c3cc(F)cc(F)c3)c2n1`, the “activity change, negative = inhibition” value was 6.05%.

Turning to `O=c1c2[nH]c3cc(Br)sc3c2cnn1Cc1ccccc1F`, the “activity change, negative = inhibition” value is 7.57%.

As to `O=C(Nc1ccccc1F)c1ccc(O)c2ncccc12`, the “activity change, negative = inhibition” value was 5.89%.

Regarding `Cn1c2ccsc2c2ncn(Cc3ccccc3F)c(=O)c21`, the “activity change, negative = inhibition” value was -0.203%.

Take `C=CC(=O)Nc1cc(Nc2ncc(Cl)c(-c3c[nH]c4ccccc34)n2)c(OC)cc1N(C)CCN(C)C`: the “activity change, negative = inhibition” value is -0.0666%.

Turning to `CCN(CC)CCCC(C)n1c(-c2ccccc2)nc2c(N(CCOC)CCOC)nc(C)nc21` (stereo not given), the “activity change, negative = inhibition” value was 5.24%.

Turning to `N#Cc1ccccc1-c1csc(N2CCC(C(N)=O)CC2)n1`, the “activity change, negative = inhibition” value is 15.6%.

As to `Cc1cccc(Nc2nn3c(=O)c4ccccc4nc3s2)c1`, the “activity change, negative = inhibition” value was 17.2%.

Turning to `COc1ccccc1C1=Nn2c(COc3ccccc3)nnc2SC1`, the Potency entry was “inactive”.

As to `FC(F)(F)c1ccccc1-c1nc(NCc2ccc(Cl)c(Cl)c2)c2ccccc2n1`, the “activity change, negative = inhibition” value was -20.8%.

For `Nc1nc(Nc2cc(F)cc(F)c2)nc(NC2CCCC2)n1`, the “activity change, negative = inhibition” value is 4.93%.

`O=C1CCCC2=C1C(c1[nH]ncc1Cl)N=C(Nc1nc3c(Br)cccc3o1)N2` (stereo not given): the “activity change, negative = inhibition” value was -10.3%.

For the molecule `CC(=O)Nc1sc2c(c1-c1cccc3ccccc13)CCNC2`, the “activity change, negative = inhibition” value is -28.2%.

On to `C=C(C)C(=O)O[C@H]1[C@H]2C(=C)C(=O)O[C@@H]2C[C@@H](C)[C@@H]2O[C@@H]2C(=O)[C@](C)(O)[C@@H]1OC(C)=O`, for which the “activity change, negative = inhibition” value was 18.6% [at 28 µM].

In the case of `COC(=O)C1CCN(C(=O)c2ccc3c(c2)ncn3-c2cccc(C)c2)CC1`, the “activity change, negative = inhibition” value was -6.75%.

Turning to `C=C1C(=O)OC2/C=C(/C)C3=CC(=O)C(C)(CC(OC(=O)/C(C)=C/COC(C)=O)C12)O3` (stereo not given), the “activity change, negative = inhibition” value is -0.9% [at 28 µM].

Take `Cc1ccc(S(=O)(=O)Nc2ccc(C(=O)Nc3ncc(-c4ccccc4)s3)cc2)cc1`: the “activity change, negative = inhibition” value was -3.44%.

On to `Cc1cc(NS(=O)(=O)C2CCN(C(=O)Cc3ccc(Cl)c(Cl)c3)CC2)no1`, for which the “activity change, negative = inhibition” value was -13.4%.

As for `CC(C)(C)c1ccccc1Nc1nc(C#N)nc(NC2CCCC2)n1`, the “activity change, negative = inhibition” value is 2.83%.

As to `N#Cc1ccc(-c2nc(NCc3ccc(-c4ccnc(C(F)(F)F)c4)cc3)c3ccccc3n2)cc1`, the “activity change, negative = inhibition” value is 4.77%.

As for `CCOc1ccc(CCNC(=O)Cc2ccccc2)cc1OCC`, the “activity change, negative = inhibition” value was -11.3%.

`O=C(O)c1ccc2c(c1)C(=O)N([C@]1(C(=O)O)CC1c1ccccc1)C2=O` (stereo not given in full): the “activity change, negative = inhibition” value was -1.41%.

Take `Cc1cc(N[S+](=O)([O-])c2ccc(NC(=O)Cc3ccc(C(F)(F)F)c(F)c3)cc2)no1`: the “activity change, negative = inhibition” value is -0.356%.

For `NC(=O)c1ccc(O)c2ncccc12`, the “activity change, negative = inhibition” value is -7.57%.

Regarding `Fc1ccc(-c2ccc(CNc3nc(-c4ccccc4C(F)(F)F)nc4ccccc34)cc2)cc1C(F)(F)F`, the “activity change, negative = inhibition” value was 0.604%.

For `O=C1CCCC2=C1C1(CCCC1)N=C(Nc1nc3cc(Cl)ccc3o1)N2`, the “activity change, negative = inhibition” value is -6.49%.

For `Cn1c(=O)c2c(nc(CN3CCN(C(=O)C4CC4)CC3)n2Cc2ccccc2Cl)n(C)c1=O`, the “activity change, negative = inhibition” value was 2.68%.

As to `COc1cc(NC(=O)C(OC(=O)CNC(=O)c2ccccc2)c2ccccc2)c(OC)cc1Cl` (stereo not given), the “activity change, negative = inhibition” value was -7.99%.

As to `COc1ccccc1NC(=O)c1ccc2ccccc2c1`, the “activity change, negative = inhibition” value was 5.16%.

Take `COc1ccc(C2=Nn3c(nnc3-c3ccccc3OC)SC2)cc1OC`: the “activity change, negative = inhibition” value was 6.01%.

`CNc1oc(-c2ccc(-c3ccccc3)cc2)nc1C#N`: the “activity change, negative = inhibition” value is -3.73%.

Turning to `Cc1cc2c(cc1C1(c3ccc(C(=O)O)cc3)CC1)C(C)(C)CCC2(C)C`, the “activity change, negative = inhibition” value is 7.4%.

With `O=S(=O)(NC1CCN(S(=O)(=O)c2c(F)cccc2F)C1)c1ccc2c(c1)OCCO2` (stereo not given), the “activity change, negative = inhibition” value was 0.12%.

`Fc1cc(-c2nc(Nc3ccc(F)c(F)c3)c3ccccc3n2)ccn1`: the “activity change, negative = inhibition” value is 8.35%.

On to `O=C(Nc1ccc2ccccc2c1)Nc1nnc(-c2ccc(O)cc2)s1`, for which the “activity change, negative = inhibition” value was 16.7%.

For `Oc1ccc(/C=C/c2c(F)cccc2F)c2cccnc12`, the “activity change, negative = inhibition” value was 9.08%.

`C[n+]1cc(C(O)(c2ccccc2)c2ccccc2)n2ccccc21`: the “activity change, negative = inhibition” value is 2.49%.

Regarding `Cc1ccc(OCCn2c(CCNC(=O)c3ccccc3C)nc3ccccc32)cc1`, the “activity change, negative = inhibition” value is -3.49%.

With `COc1ccc2c(=O)n3nc(Nc4cccc(N5CCN(C)CC5)c4)sc3nc2c1`, the “activity change, negative = inhibition” value was 5.14%.

Another assay deals with Retinaldehyde dehydrogenase 3 (Homo sapiens) (UniProt P47895). Description: qHTS for Inhibitors of the Aldehyde Dehydrogenase Family (ALDH1A3) Primary screen (AID 2061315).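 Further: plate controls were DMSO vehicle for no effect and reference inhibitor for full effect.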 The conditions noted are these: ALDH inhibition qHTS; series mostly up to 56 µM; activity change, negative = inhibition: at the top concentration. (In qHTS, concentration-response curves come from the screen itself.)
Take `CCOC(=O)c1c(/C=N/Nc2ccccc2)c2sc(C)cc2n1C`: the “activity change, negative = inhibition” value was -19%.

For the molecule `N#Cc1nc(NCC(F)F)c2ncn(-c3cc(F)cc(F)c3)c2n1`, the “activity change, negative = inhibition” value is 2.98%.

On to `O=c1c2[nH]c3cc(Br)sc3c2cnn1Cc1ccccc1F`, for which the “activity change, negative = inhibition” value was 6.73%.

For the molecule `O=C(Nc1ccccc1F)c1ccc(O)c2ncccc12`, the “activity change, negative = inhibition” value is 1.67%.

Turning to `Cn1c2ccsc2c2ncn(Cc3ccccc3F)c(=O)c21`, the “activity change, negative = inhibition” value is -5.51%.

Take `C=CC(=O)Nc1cc(Nc2ncc(Cl)c(-c3c[nH]c4ccccc34)n2)c(OC)cc1N(C)CCN(C)C`: the “activity change, negative = inhibition” value was -7.87%.

As to `CCN(CC)CCCC(C)n1c(-c2ccccc2)nc2c(N(CCOC)CCOC)nc(C)nc21` (stereo not given), the “activity change, negative = inhibition” value was 25.8%.

In the case of `N#Cc1ccccc1-c1csc(N2CCC(C(N)=O)CC2)n1`, the “activity change, negative = inhibition” value is -16.4%.

Turning to `Cc1cccc(Nc2nn3c(=O)c4ccccc4nc3s2)c1`, the “activity change, negative = inhibition” value was -7.54%.

As for `COc1ccccc1C1=Nn2c(COc3ccccc3)nnc2SC1`, the Potency result was “inactive”.

Take `FC(F)(F)c1ccccc1-c1nc(NCc2ccc(Cl)c(Cl)c2)c2ccccc2n1`: the “activity change, negative = inhibition” value was -4.91%.

For `Nc1nc(Nc2cc(F)cc(F)c2)nc(NC2CCCC2)n1`, the “activity change, negative = inhibition” value is -1.92%.

With `O=C1CCCC2=C1C(c1[nH]ncc1Cl)N=C(Nc1nc3c(Br)cccc3o1)N2` (stereo not given), the “activity change, negative = inhibition” value was 5.07%.

Take `CC(=O)Nc1sc2c(c1-c1cccc3ccccc13)CCNC2`: the “activity change, negative = inhibition” value is -1.55%.

Consider `C=C(C)C(=O)O[C@H]1[C@H]2C(=C)C(=O)O[C@@H]2C[C@@H](C)[C@@H]2O[C@@H]2C(=O)[C@](C)(O)[C@@H]1OC(C)=O`, for which the “activity change, negative = inhibition” value is -2.17% [at 28 µM].

As to `COC(=O)C1CCN(C(=O)c2ccc3c(c2)ncn3-c2cccc(C)c2)CC1`, the “activity change, negative = inhibition” value is -2.1%.

For the molecule `C=C1C(=O)OC2/C=C(/C)C3=CC(=O)C(C)(CC(OC(=O)/C(C)=C/COC(C)=O)C12)O3` (stereo not given), the “activity change, negative = inhibition” value is -5.12% [at 28 µM].

With `Cc1ccc(S(=O)(=O)Nc2ccc(C(=O)Nc3ncc(-c4ccccc4)s3)cc2)cc1`, the “activity change, negative = inhibition” value was -6.3%.

In the case of `Cc1cc(NS(=O)(=O)C2CCN(C(=O)Cc3ccc(Cl)c(Cl)c3)CC2)no1`, the “activity change, negative = inhibition” value was 7.88%.

As to `CC(C)(C)c1ccccc1Nc1nc(C#N)nc(NC2CCCC2)n1`, the “activity change, negative = inhibition” value was 2.52%.

For the molecule `N#Cc1ccc(-c2nc(NCc3ccc(-c4ccnc(C(F)(F)F)c4)cc3)c3ccccc3n2)cc1`, the “activity change, negative = inhibition” value is -2.18%.

For the molecule `CCOc1ccc(CCNC(=O)Cc2ccccc2)cc1OCC`, the “activity change, negative = inhibition” value was 10%.

For `O=C(O)c1ccc2c(c1)C(=O)N([C@]1(C(=O)O)CC1c1ccccc1)C2=O` (stereo not given in full), the “activity change, negative = inhibition” value is -4.14%.

As for `Cc1cc(N[S+](=O)([O-])c2ccc(NC(=O)Cc3ccc(C(F)(F)F)c(F)c3)cc2)no1`, the “activity change, negative = inhibition” value was 15.6%.

As for `NC(=O)c1ccc(O)c2ncccc12`, the “activity change, negative = inhibition” value was -13%.

Regarding `Fc1ccc(-c2ccc(CNc3nc(-c4ccccc4C(F)(F)F)nc4ccccc34)cc2)cc1C(F)(F)F`, the “activity change, negative = inhibition” value is 0.489%.

In the case of `O=C1CCCC2=C1C1(CCCC1)N=C(Nc1nc3cc(Cl)ccc3o1)N2`, the “activity change, negative = inhibition” value was 16.6%.

In the case of `Cn1c(=O)c2c(nc(CN3CCN(C(=O)C4CC4)CC3)n2Cc2ccccc2Cl)n(C)c1=O`, the “activity change, negative = inhibition” value was 5.4%.

With `COc1cc(NC(=O)C(OC(=O)CNC(=O)c2ccccc2)c2ccccc2)c(OC)cc1Cl` (stereo not given), the “activity change, negative = inhibition” value was -6.86%.

On to `COc1ccccc1NC(=O)c1ccc2ccccc2c1`, for which the “activity change, negative = inhibition” value was -4.69%.

Regarding `COc1ccc(C2=Nn3c(nnc3-c3ccccc3OC)SC2)cc1OC`, the “activity change, negative = inhibition” value was 1.53%.

For the molecule `CNc1oc(-c2ccc(-c3ccccc3)cc2)nc1C#N`, the “activity change, negative = inhibition” value was 11%.

`Cc1cc2c(cc1C1(c3ccc(C(=O)O)cc3)CC1)C(C)(C)CCC2(C)C`: the “activity change, negative = inhibition” value is 0.586%.

For `O=S(=O)(NC1CCN(S(=O)(=O)c2c(F)cccc2F)C1)c1ccc2c(c1)OCCO2` (stereo not given), the “activity change, negative = inhibition” value is 2.19%.

For the molecule `Fc1cc(-c2nc(Nc3ccc(F)c(F)c3)c3ccccc3n2)ccn1`, the “activity change, negative = inhibition” value was 0.867%.

Take `O=C(Nc1ccc2ccccc2c1)Nc1nnc(-c2ccc(O)cc2)s1`: the “activity change, negative = inhibition” value is 1.59%.

As for `Oc1ccc(/C=C/c2c(F)cccc2F)c2cccnc12`, the “activity change, negative = inhibition” value was 22.6%.

On to `C[n+]1cc(C(O)(c2ccccc2)c2ccccc2)n2ccccc21`, for which the “activity change, negative = inhibition” value was -8.9%.

For `Cc1ccc(OCCn2c(CCNC(=O)c3ccccc3C)nc3ccccc32)cc1`, the “activity change, negative = inhibition” value was 11.1%.

On to `COc1ccc2c(=O)n3nc(Nc4cccc(N5CCN(C)CC5)c4)sc3nc2c1`, for which the “activity change, negative = inhibition” value is -3.99%.
